Results as given in PubChem BioAssay (Tox21).
Values joined by “and” are separate entries in the source; they are usually repeats but may differ in a detail not shown here. Equal values may be shown once. Results filed as inconclusive are left out. A call without a number means that no potency is given here. A structure can be active in one record and inactive in another. Active and inactive are the calls of the source. Unless noted, calls come from the whole dose curve.

test: Nuclear factor erythroid 2-related factor 2/antioxidant responsive element (Nrf2/ARE) small molecule agonists: qHTS cell viability counter screen in human keratinocytes (AID 1919968; active = well fitted cell-killing curve with a large enough effect in the repeat runs; note: nearly all actives have a fitted effect of over 55% in size); conditions: KeratinoSens HaCaT ARE cells viability, CellTiter-Fluor, 24 h; series mostly up to 92.4 µM
Procedure, shortened: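 Cytotoxicity was multiplexed with the Nrf2/ARE luciferase assay in the same wells. Stably transfected HaCaT keratinocytes were treated with test compounds for 23 h at 37 C. Cell viability was then measured by CellTiter-Fluor fluorescence.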
Potency is the fitted concentration of half-maximal effect.

| SMILES | Potency |
| --- | --- |
| N#CCCO | inactive |
| C=CCSSCC=C | inactive |
| N#Cc1ccc(Cl)cc1 | inactive |
| C=CCc1cc(OC)c2c(c1)OCO2 | inactive |
| c1ccc(-c2cccc(-c3ccccc3)c2)cc1 | inactive |
| c1ccc(NNc2ccccc2)cc1 | inactive |
| O=c1[nH]c2ccccc2n1C1CCN(CCCC(c2ccc(F)cc2)c2ccc(F)cc2)CC1 | 27.3 µM (active) and 13.3 µM (active) |
| CCCCCCCCCCn1cc[n+](C)c1 | inactive and 61.4 µM (active) and 30.6 µM (active) |
| OCCSSCCO | inactive |
| CCN | inactive |
| N#Cc1ccc(O)cc1 | inactive |
| NCCOS(=O)(=O)O | inactive |
| O=NN(c1ccccc1)c1ccccc1 | inactive |
| COC(=O)Nc1cccc(OC(=O)Nc2cccc(C)c2)c1 | inactive |
| CC(Br)C(=O)O (stereo unspecified) | inactive |
| O=S1OCC2C(CO1)C1(Cl)C(Cl)=C(Cl)C2(Cl)C1(Cl)Cl (stereo unspecified) | 48.6 µM (active) and 61.1 µM (active) |
| ClC1=C(Cl)C2(Cl)C3C(Cl)C(Cl)CC3C1(Cl)C2(Cl)Cl (stereo unspecified) | 30.5 µM (active) and 43.3 µM (active) |
| ClC(Cl)(Cl)Br | inactive |
| CCN(CC)Cc1nccn1-c1ccc([N+](=O)[O-])cc1C(=O)c1ccccc1Cl | inactive |

| SMILES | Potency |
| --- | --- |
| Cl/C=C/CCl | inactive |
| CCCCCCCCSC(=O)Oc1cc(Cl)nnc1-c1ccccc1 | inactive |
| Cc1ccc(N)cc1N | inactive |
| [O-][Cl+]O | inactive |
| OCCOc1ccccc1 | inactive |
| CC(C)Nc1ccc(Nc2ccccc2)cc1 | 30.5 µM (active) |
| O=C(CCN1CC1)OCC(CO)(COC(=O)CCN1CC1)COC(=O)CCN1CC1 | inactive |
| CC(C)(C)C(O)(CCc1ccc(Cl)cc1)Cn1cncn1 (stereo unspecified) | inactive |
| CC1COC2(c3ccccc3Cl)c3cc(Cl)ccc3NC(=O)CN12 (stereo unspecified) | inactive |
| CC(C)(C)OOC(C)(C)CCC(C)(C)OOC(C)(C)C | inactive |
| N#CC(c1ccccc1)c1ccccc1 | inactive |
| O=C(Cl)OCCOCCOC(=O)Cl | inactive |
| CCN(CC)C(=O)C(C)Oc1cccc2ccccc12 (stereo unspecified) | inactive |
| CN(C)CCC#N | inactive |
| CCN(CCO)CCO | inactive |
| O=C(NCO)NCO | inactive |
| Nc1c(Br)cc([N+](=O)[O-])cc1[N+](=O)[O-] | inactive |
| Cc1cccc(N)c1N | inactive |
| CC(C)C(=O)OCC(C)(C)C(OC(=O)C(C)C)C(C)C (stereo unspecified) | inactive |

test: Nuclear factor erythroid 2-related factor 2/antioxidant responsive element (Nrf2/ARE) small molecule agonists: luciferase reporter gene qHTS assay in human keratinocytes (AID 1919969); conditions: KeratinoSens HaCaT ARE-luciferase, luminescence, 24 h; series mostly up to 92.4 µM; note: nearly all actives have a fitted effect of over 35% in size

| SMILES | Potency |
| --- | --- |
| N#CCCO | inactive |
| C=CCSSCC=C | inactive |
| N#Cc1ccc(Cl)cc1 | inactive |
| C=CCc1cc(OC)c2c(c1)OCO2 | inactive |
| c1ccc(-c2cccc(-c3ccccc3)c2)cc1 | 21.9 µM (active) and 27.3 µM (active) |
| c1ccc(NNc2ccccc2)cc1 | 55 µM (active) |
| O=c1[nH]c2ccccc2n1C1CCN(CCCC(c2ccc(F)cc2)c2ccc(F)cc2)CC1 | inactive |
| CCCCCCCCCCn1cc[n+](C)c1 | inactive |
| OCCSSCCO | inactive |
| CCN | inactive |
| N#Cc1ccc(O)cc1 | inactive |
| NCCOS(=O)(=O)O | inactive |
| O=NN(c1ccccc1)c1ccccc1 | inactive |
| COC(=O)Nc1cccc(OC(=O)Nc2cccc(C)c2)c1 | 13.7 µM (active) and inactive |
| CC(Br)C(=O)O (stereo unspecified) | inactive |
| O=S1OCC2C(CO1)C1(Cl)C(Cl)=C(Cl)C2(Cl)C1(Cl)Cl (stereo unspecified) | inactive |
| ClC1=C(Cl)C2(Cl)C3C(Cl)C(Cl)CC3C1(Cl)C2(Cl)Cl (stereo unspecified) | 4.84 µM (active) and 12.2 µM (active) |
| ClC(Cl)(Cl)Br | inactive |
| CCN(CC)Cc1nccn1-c1ccc([N+](=O)[O-])cc1C(=O)c1ccccc1Cl | inactive |

| SMILES | Potency |
| --- | --- |
| Cl/C=C/CCl | inactive |
| CCCCCCCCSC(=O)Oc1cc(Cl)nnc1-c1ccccc1 | inactive |
| Cc1ccc(N)cc1N | 26.6 µM (active) and 30.6 µM (active) |
| [O-][Cl+]O | inactive |
| OCCOc1ccccc1 | inactive |
| CC(C)Nc1ccc(Nc2ccccc2)cc1 | 9.65 µM (active) and 24.3 µM (active) |
| O=C(CCN1CC1)OCC(CO)(COC(=O)CCN1CC1)COC(=O)CCN1CC1 | inactive |
| CC(C)(C)C(O)(CCc1ccc(Cl)cc1)Cn1cncn1 (stereo unspecified) | inactive |
| CC1COC2(c3ccccc3Cl)c3cc(Cl)ccc3NC(=O)CN12 (stereo unspecified) | inactive |
| CC(C)(C)OOC(C)(C)CCC(C)(C)OOC(C)(C)C | inactive |
| N#CC(c1ccccc1)c1ccccc1 | inactive |
| O=C(Cl)OCCOCCOC(=O)Cl | inactive |
| CCN(CC)C(=O)C(C)Oc1cccc2ccccc12 (stereo unspecified) | inactive |
| CN(C)CCC#N | inactive |
| CCN(CCO)CCO | inactive |
| O=C(NCO)NCO | inactive |
| Nc1c(Br)cc([N+](=O)[O-])cc1[N+](=O)[O-] | inactive |
| Cc1cccc(N)c1N | 2.35 µM (active) and 48.6 µM (active) |
| CC(C)C(=O)OCC(C)(C)C(OC(=O)C(C)C)C(C)C (stereo unspecified) | inactive |
